Reference: the supplement of paper PMC10849652
About 7,900 targets were measured; listed, in parts, are those with a hit and a random draw of the rest. About 0.6% of all pairs of compound and target were hits.

Columns and labels:
Experiment in all cases: log2 fold change, soluble protein after heating vs DMSO (PISA); higher = thermal stabilisation; K562 cells, 10 uM, 30 min; active = over 0.2 and 3.5 SD of the protein, either way, in both replicates (recomputed)
IRAK-1-4 Inhibitor I = compound: C1COCCN1CCN2C3=CC=CC=C3N=C2NC(=O)C4=CC(=CC=C4)[N+](=O)[O-] [IRAK-1-4 Inhibitor I]
In short: (§1)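 Soluble protein was defined as the supernatant after 21,000xg for 90 min. It came from K562 cells at 2×10^6 cells/mL given 10 μM compound for 30 min, heated in aliquots for 3 min across 48°C-58°C, pooled, and extracted in PBS with 0.5% NP-40 at 4°C, and was quantified by TMTpro 16plex LC-MS/MS with equalised channel sums. Thermal stability against control samples, from duplicates, is reported as log2 fold change.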

ibrutinib = compound: C=CC(=O)N1CCC[C@@H](n2nc(-c3ccc(Oc4ccccc4)cc3)c3c(N)ncnc32)C1 [ibrutinib]
In short: as §1

[1] = compound: CC(=O)c1cnc2ccc(-c3cc(Cl)c(O)c(Cl)c3)nc2c1N[C@H]1CC[C@H](CN(C)C)CC1
In short: as §1

ralimetinib = compound: CC(C)(C)Cn1c(N)nc2ccc(-c3[nH]c(C(C)(C)C)nc3-c3ccc(F)cc3)nc21 [ralimetinib]
In short: as §1

[2] = compound: CC(C)(O)CC(=O)NCCn1ccc2ncnc(Nc3ccc(Oc4cccc(C(F)(F)F)c4)c(Cl)c3)c21
In short: as §1

[3] = compound: CC(C)C1=C2N=C(C=C(N2N=C1)NCC3=CC=CC=C3)NCCCCCCN
In short: as §1

[4] = compound: CC(C)C[C@@H](C=O)NC(=O)[C@H](CC(C)C)NC(=O)[C@H](CC(C)C)NC(=O)OCc1ccccc1
In short: as §1

pinometostat = compound: CC(C)N(C[C@H]1O[C@@H](n2cnc3c(N)ncnc32)[C@H](O)[C@@H]1O)[C@H]1C[C@@H](CCc2nc3cc(C(C)(C)C)ccc3[nH]2)C1 [pinometostat]
In short: as §1

[5] = compound: CC1=C(C(CC(=O)N1)C2=CC=C(C=C2)C(F)(F)F)C(=O)NC3=C(C=C4C(=C3)C=NN4)F
In short: as §1

[6] = compound: CC1=C(C2=C(C=C1)C(=O)C3=CC=CC=C3N2CCCN)C
In short: as §1

Measured: log2 fold change

PEX7 (UniProt O00628)
Chain of UniProt O00628 (O00628 whole entry, looked up): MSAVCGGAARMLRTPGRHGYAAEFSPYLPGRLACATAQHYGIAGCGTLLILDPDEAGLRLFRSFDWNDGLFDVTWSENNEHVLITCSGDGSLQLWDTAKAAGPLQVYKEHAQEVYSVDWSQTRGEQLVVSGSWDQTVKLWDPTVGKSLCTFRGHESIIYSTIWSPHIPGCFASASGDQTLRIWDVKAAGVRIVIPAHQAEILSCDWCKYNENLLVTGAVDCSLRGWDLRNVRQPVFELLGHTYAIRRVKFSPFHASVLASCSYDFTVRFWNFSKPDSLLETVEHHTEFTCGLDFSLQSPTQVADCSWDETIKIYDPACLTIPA
inactive: IRAK-1-4 Inhibitor I 0.03 | ibrutinib -0.092 | [1] -0.106 | ralimetinib -0.064 | [2] -0.057 | [3] -0.006 | [4] 0.003 | pinometostat -0.034 | [5] 0.025 | [6] 0.033

PIK3CB (UniProt P42338)
inactive: IRAK-1-4 Inhibitor I -0.051 | ibrutinib -0.049 | [1] 0.082 | ralimetinib 0.013 | [2] -0.082 | [3] -0.082 | [4] 0.02 | pinometostat -0.069 | [5] -0.026 | [6] 0.041

POLR2D (UniProt O15514)
active: [1] 0.346 | [3] 0.374
inactive: IRAK-1-4 Inhibitor I 0.042 | ibrutinib 0.082 | ralimetinib -0.012 | [2] -0.006 | [4] -0.009 | pinometostat -0.026 | [5] -0.02 | [6] 0.26

PPIL1 (UniProt Q9Y3C6)
Chain of UniProt Q9Y3C6 (Q9Y3C6 whole entry, looked up): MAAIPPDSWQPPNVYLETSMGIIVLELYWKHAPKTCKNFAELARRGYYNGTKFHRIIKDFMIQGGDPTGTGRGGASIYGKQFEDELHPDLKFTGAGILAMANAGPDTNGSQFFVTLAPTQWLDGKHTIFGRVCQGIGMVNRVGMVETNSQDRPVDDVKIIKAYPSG
active: [1] 0.225
inactive: IRAK-1-4 Inhibitor I -0.046 | ibrutinib -0.011 | ralimetinib -0.02 | [2] -0.038 | [3] 0.08 | [4] 0.09 | pinometostat 0.082 | [5] 0.004 | [6] 0.172

PLBD1 (UniProt Q6P4A8)
Chain of UniProt Q6P4A8 (Q6P4A8 whole entry, looked up): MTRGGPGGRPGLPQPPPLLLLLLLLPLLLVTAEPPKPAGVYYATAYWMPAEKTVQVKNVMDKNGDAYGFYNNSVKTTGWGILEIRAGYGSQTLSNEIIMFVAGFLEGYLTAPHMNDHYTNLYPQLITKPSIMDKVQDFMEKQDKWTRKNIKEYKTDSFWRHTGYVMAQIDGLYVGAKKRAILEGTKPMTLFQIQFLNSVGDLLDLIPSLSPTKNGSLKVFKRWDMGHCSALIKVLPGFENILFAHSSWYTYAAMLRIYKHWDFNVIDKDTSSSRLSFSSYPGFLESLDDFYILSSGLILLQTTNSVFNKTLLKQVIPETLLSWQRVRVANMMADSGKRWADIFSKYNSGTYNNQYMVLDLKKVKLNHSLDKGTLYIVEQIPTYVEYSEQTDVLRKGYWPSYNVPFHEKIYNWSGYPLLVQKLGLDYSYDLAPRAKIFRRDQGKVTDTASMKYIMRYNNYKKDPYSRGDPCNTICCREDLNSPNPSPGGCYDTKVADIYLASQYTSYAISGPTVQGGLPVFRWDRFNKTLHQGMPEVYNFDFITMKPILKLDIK
inactive: IRAK-1-4 Inhibitor I 0.033 | ibrutinib -0.002 | [1] 0.025 | ralimetinib -0.077 | [2] 0.036 | [3] -0.012 | [4] -0.015 | pinometostat 0.057 | [5] -0.019 | [6] 0.02

PCNT (UniProt O95613)
inactive: IRAK-1-4 Inhibitor I 0.085 | ibrutinib -0.078 | [1] -0.079 | ralimetinib -0.113 | [2] -0.021 | [3] 0.053 | [4] 0.229 | pinometostat 0.069 | [5] 0.077 | [6] -0.018

PMM2 (UniProt O15305)
Chain of UniProt O15305 (O15305 whole entry, looked up): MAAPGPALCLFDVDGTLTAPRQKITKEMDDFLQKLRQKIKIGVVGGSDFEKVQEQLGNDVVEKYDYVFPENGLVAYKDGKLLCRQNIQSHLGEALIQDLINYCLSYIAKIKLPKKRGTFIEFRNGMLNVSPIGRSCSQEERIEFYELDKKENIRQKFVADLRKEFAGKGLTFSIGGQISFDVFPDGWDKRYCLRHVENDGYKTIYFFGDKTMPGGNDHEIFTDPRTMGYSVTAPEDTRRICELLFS
inactive: IRAK-1-4 Inhibitor I 0.025 | ibrutinib -0.025 | [1] 0.012 | ralimetinib -0.1 | [2] 0.009 | [3] 0.089 | [4] -0.032 | pinometostat -0.029 | [5] 0.012 | [6] -0.015

PTGES3 (UniProt Q15185)
Chain of UniProt Q15185 (Q15185 whole entry, looked up): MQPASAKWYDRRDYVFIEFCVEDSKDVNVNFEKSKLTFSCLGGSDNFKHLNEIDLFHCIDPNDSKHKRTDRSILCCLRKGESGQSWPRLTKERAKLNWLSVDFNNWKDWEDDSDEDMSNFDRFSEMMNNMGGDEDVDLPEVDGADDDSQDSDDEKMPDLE
inactive: IRAK-1-4 Inhibitor I 0.04 | ibrutinib 0 | [1] -0.01 | ralimetinib 0.017 | [2] -0.103 | [3] -0.247 | [4] -0.079 | pinometostat -0.081 | [5] 0.008 | [6] -0.202

PELO (UniProt Q9BRX2)
Chain of UniProt Q9BRX2 (Q9BRX2 whole entry, looked up): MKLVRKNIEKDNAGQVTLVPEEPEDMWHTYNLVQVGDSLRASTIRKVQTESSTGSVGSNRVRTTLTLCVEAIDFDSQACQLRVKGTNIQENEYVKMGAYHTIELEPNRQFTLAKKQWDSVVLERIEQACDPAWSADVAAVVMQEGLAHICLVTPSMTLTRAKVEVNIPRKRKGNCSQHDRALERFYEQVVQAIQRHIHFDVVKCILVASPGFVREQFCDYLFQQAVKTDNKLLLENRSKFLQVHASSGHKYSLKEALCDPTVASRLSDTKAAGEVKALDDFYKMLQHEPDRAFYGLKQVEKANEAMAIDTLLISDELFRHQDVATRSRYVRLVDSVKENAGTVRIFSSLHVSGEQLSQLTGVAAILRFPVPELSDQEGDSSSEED
inactive: IRAK-1-4 Inhibitor I -0.073 | ibrutinib 0.071 | [1] -0.106 | ralimetinib 0.122 | [2] -0.128 | [4] 0.058 | pinometostat 0.201 | [5] 0.019 | [6] 0.088
active: [3] -0.361

PRMT3 (UniProt O60678)
Chain of UniProt O60678 (O60678 whole entry, looked up): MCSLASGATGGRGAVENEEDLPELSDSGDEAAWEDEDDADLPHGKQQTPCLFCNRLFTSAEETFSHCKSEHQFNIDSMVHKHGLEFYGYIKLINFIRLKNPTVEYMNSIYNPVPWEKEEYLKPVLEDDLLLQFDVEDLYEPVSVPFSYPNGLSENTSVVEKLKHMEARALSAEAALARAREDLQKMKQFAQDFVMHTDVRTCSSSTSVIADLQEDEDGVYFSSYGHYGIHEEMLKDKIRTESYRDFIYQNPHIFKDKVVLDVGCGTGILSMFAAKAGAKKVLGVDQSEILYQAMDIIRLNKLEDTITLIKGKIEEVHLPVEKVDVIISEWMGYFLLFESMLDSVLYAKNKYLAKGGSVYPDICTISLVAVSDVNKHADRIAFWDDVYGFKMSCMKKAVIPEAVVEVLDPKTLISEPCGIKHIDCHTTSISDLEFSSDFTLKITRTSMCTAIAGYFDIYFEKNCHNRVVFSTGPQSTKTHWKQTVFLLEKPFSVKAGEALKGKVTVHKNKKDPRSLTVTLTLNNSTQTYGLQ
inactive: IRAK-1-4 Inhibitor I 0 | ibrutinib -0.102 | [1] -0.023 | ralimetinib -0.028 | [2] -0.167 | [3] -0.189 | [4] 0.028 | pinometostat 0.003 | [5] 0.013 | [6] 0.079

PPP2R5C isoform 4 (UniProt Q13362)
Chain of UniProt Q13362 (Q13362 whole entry, looked up): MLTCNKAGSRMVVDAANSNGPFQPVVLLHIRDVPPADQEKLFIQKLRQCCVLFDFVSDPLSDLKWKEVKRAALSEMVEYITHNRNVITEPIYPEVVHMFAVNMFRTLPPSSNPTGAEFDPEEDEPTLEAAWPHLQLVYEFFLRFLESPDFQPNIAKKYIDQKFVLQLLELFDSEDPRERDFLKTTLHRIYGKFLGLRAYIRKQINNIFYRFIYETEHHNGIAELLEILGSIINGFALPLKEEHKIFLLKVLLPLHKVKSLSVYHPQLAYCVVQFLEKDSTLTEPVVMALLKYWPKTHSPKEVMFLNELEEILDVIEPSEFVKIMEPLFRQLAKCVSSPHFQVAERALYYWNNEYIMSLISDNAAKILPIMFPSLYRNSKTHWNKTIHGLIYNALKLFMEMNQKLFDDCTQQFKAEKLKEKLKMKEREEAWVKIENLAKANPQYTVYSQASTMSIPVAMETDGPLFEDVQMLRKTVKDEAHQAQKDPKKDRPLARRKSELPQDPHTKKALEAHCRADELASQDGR
inactive: IRAK-1-4 Inhibitor I 0.027 | ibrutinib -0.051 | [1] 0.019 | ralimetinib -0.15 | [2] -0.07 | [3] -0.02 | [4] 0.034 | pinometostat 0.043 | [5] 0.016 | [6] -0.032

PRUNE1 (UniProt Q86TP1)
Chain of UniProt Q86TP1 (Q86TP1 whole entry, looked up): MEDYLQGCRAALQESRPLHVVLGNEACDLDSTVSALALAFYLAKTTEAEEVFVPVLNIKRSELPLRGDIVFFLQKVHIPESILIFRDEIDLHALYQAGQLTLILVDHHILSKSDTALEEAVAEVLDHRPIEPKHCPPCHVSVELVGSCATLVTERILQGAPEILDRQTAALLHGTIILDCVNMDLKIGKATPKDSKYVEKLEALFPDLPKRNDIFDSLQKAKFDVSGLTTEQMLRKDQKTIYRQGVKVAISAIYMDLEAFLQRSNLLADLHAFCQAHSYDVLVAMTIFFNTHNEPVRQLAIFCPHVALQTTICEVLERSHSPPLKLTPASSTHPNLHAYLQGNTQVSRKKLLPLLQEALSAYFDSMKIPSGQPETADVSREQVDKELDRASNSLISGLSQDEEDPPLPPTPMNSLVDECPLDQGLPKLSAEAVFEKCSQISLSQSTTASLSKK
inactive: IRAK-1-4 Inhibitor I 0.049 | ibrutinib -0.058 | [1] 0.012 | ralimetinib 0.017 | [2] -0.037 | [3] -0.129 | [4] 0.04 | pinometostat 0.08 | [5] -0.019 | [6] -0.021

PCYT1B (UniProt Q9Y5K3)
inactive: IRAK-1-4 Inhibitor I 0.014 | ibrutinib -0.029 | [1] -0.072 | ralimetinib 0.011 | [2] 0.001 | [3] -0.172 | [4] 0.027 | pinometostat -0.011 | [5] 0.058 | [6] -0.12

PML (UniProt P29590)
inactive: IRAK-1-4 Inhibitor I 0.031 | ibrutinib 0.006 | [1] 0.052 | ralimetinib 0.045 | [2] 0.012 | [3] -0.025 | [4] -0.05 | pinometostat -0.021 | [5] 0.07 | [6] -0.035

PTGR2 (UniProt Q8N8N7)
inactive: IRAK-1-4 Inhibitor I 0 | ibrutinib 0.321 | [1] -0.328 | ralimetinib -0.016 | [2] -0.042 | [3] 0.121 | [4] 0.001 | pinometostat 0.074 | [5] 0.005 | [6] 0.011

PITRM1 isoform 2 (UniProt Q5JRX3)
active: ralimetinib 0.239
inactive: IRAK-1-4 Inhibitor I 0.045 | ibrutinib -0.045 | [1] -0.046 | [2] -0.173 | [3] -0.026 | [4] 0.062 | pinometostat -0.042 | [5] -0.013 | [6] 0.006

POLA1 (UniProt P09884)
inactive: IRAK-1-4 Inhibitor I -0.034 | ibrutinib -0.06 | [1] -0.02 | ralimetinib -0.018 | [2] -0.066 | [3] -0.151 | [4] 0.005 | pinometostat -0.027 | [5] -0.044 | [6] -0.066

PHKA2 (UniProt P46019)
inactive: IRAK-1-4 Inhibitor I 0.053 | ibrutinib -0.095 | [1] 0.049 | ralimetinib 0.011 | [2] -0.1 | [3] -0.143 | [4] 0.065 | pinometostat 0.138 | [5] 0.176 | [6] 0.028

PSMD8 (UniProt P48556)
inactive: IRAK-1-4 Inhibitor I -0.058 | ibrutinib -0.033 | [1] 0.076 | ralimetinib -0.012 | [2] 0.022 | [3] 0.016 | [4] -0.194 | pinometostat 0.031 | [5] 0.051 | [6] -0.014

PARP1 (UniProt P09874)
active: [6] 0.578
inactive: IRAK-1-4 Inhibitor I -0.068 | ibrutinib -0.027 | [1] -0.052 | ralimetinib 0.039 | [2] 0.108 | [3] -0.068 | [4] 0.018 | pinometostat -0.009 | [5] -0.004

PCTP (UniProt Q9UKL6)
Chain of UniProt Q9UKL6 (Q9UKL6 whole entry, looked up): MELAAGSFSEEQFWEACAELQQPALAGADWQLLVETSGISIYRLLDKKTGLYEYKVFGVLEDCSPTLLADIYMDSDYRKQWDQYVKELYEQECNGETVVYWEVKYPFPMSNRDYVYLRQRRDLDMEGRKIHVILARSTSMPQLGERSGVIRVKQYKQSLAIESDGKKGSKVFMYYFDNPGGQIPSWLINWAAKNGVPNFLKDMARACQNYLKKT
inactive: IRAK-1-4 Inhibitor I -0.009 | ibrutinib -0.018 | [1] 0.054 | ralimetinib -0.081 | [2] -0.091 | [4] -0.012 | pinometostat -0.013 | [5] 0.04 | [6] 0.005
active: [3] -0.266

PDCD4 (UniProt Q53EL6)
inactive: IRAK-1-4 Inhibitor I -0.043 | ibrutinib -0.05 | [1] 0.271 | ralimetinib -0.042 | [2] -0.091 | [3] -0.194 | [4] -0.015 | pinometostat -0.046 | [5] -0.123 | [6] -0.17

POGLUT1 (UniProt Q8NBL1)
Chain of UniProt Q8NBL1 (Q8NBL1 whole entry, looked up): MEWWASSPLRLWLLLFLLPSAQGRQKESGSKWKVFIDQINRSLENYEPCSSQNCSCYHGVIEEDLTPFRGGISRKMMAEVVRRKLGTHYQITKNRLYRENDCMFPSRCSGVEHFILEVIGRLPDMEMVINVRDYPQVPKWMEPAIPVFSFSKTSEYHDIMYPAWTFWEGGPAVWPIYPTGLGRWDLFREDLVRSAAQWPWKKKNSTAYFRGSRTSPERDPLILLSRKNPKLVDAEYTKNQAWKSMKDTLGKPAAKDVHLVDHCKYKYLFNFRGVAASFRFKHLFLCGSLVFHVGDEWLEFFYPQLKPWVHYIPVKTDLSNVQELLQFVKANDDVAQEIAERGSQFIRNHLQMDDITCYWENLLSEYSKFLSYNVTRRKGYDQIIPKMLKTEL
inactive: IRAK-1-4 Inhibitor I -0.032 | ibrutinib -0.03 | [1] -0.047 | ralimetinib 0.162 | [2] 0.058 | [3] 0.055 | [4] -0.106 | pinometostat 0.026 | [5] 0.009 | [6] 0.016

PRPF38B (UniProt Q5VTL8)
inactive: IRAK-1-4 Inhibitor I -0.158 | ibrutinib -0.005 | ralimetinib -0.025 | [2] 0.045 | [3] -0.06 | [4] 0.03 | pinometostat -0.029 | [5] -0.007 | [6] 0.159
active: [1] -0.646

PIP4K2C (UniProt Q8TBX8)
inactive: IRAK-1-4 Inhibitor I 0.607 | ibrutinib 0.064 | ralimetinib -0.019 | [2] -0.14 | [3] 0.095 | [4] 0.003 | pinometostat -0.006 | [5] -0.106 | [6] 0.018
active: [1] 1.48

PKN1 isoform 2 (UniProt Q16512)
Chain of UniProt Q16512 (Q16512 whole entry, looked up): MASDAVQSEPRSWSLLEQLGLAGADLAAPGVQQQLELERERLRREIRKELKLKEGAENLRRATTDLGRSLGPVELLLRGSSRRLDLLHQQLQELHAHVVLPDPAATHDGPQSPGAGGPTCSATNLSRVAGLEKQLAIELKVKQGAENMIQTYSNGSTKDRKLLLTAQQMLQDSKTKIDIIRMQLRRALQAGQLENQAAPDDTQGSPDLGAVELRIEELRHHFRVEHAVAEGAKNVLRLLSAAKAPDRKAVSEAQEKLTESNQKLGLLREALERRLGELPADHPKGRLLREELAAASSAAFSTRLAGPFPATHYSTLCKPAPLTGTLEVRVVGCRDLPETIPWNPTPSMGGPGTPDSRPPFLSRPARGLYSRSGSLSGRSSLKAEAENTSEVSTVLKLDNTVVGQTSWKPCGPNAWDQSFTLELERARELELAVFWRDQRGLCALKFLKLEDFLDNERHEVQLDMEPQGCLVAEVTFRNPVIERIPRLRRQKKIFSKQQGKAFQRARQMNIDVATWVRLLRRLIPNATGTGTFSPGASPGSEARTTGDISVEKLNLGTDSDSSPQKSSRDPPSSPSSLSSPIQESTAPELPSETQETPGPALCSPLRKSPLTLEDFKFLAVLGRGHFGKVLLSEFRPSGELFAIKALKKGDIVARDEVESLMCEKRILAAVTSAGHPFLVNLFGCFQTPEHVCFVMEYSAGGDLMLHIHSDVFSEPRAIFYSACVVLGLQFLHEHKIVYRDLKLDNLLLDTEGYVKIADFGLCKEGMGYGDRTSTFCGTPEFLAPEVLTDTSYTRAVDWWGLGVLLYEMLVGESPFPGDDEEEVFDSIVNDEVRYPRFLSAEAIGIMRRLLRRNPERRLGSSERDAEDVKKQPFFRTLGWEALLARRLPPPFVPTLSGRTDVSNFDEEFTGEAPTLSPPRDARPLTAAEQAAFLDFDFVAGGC
active: [1] -1.2
inactive: IRAK-1-4 Inhibitor I -0.014 | ibrutinib -0.018 | ralimetinib 0.006 | [2] -0.09 | [3] -0.038 | [4] 0.002 | pinometostat 0.057 | [5] -0.002 | [6] 0.047

POLA2 (UniProt Q14181)
active: [3] -0.258
inactive: IRAK-1-4 Inhibitor I 0.015 | ibrutinib -0.038 | [1] -0.073 | ralimetinib -0.028 | [2] -0.083 | [4] 0.011 | pinometostat 0.041 | [5] 0 | [6] -0.021

PDS5B (UniProt Q9NTI5)
inactive: IRAK-1-4 Inhibitor I -0.184 | ibrutinib -0.102 | [1] -0.052 | ralimetinib -0.01 | [2] -0.093 | [3] -0.166 | [4] 0.124 | pinometostat 0.093 | [5] -0.078 | [6] 0.02

PTGFRN (UniProt Q9P2B2)
active: [3] 0.222
inactive: IRAK-1-4 Inhibitor I 0.009 | ibrutinib 0.06 | [1] -0.111 | ralimetinib -0.029 | [2] -0.026 | [4] 0.07 | pinometostat 0.002 | [5] 0.006 | [6] 0.028

POLR2B (UniProt P30876)
inactive: IRAK-1-4 Inhibitor I -0.095 | ibrutinib -0.002 | ralimetinib 0.066 | [2] -0.047 | [3] 0.08 | [4] 0.03 | pinometostat 0.037 | [5] -0.031 | [6] 0.03
active: [1] 0.262
